Among the targets are HOXD13 (Homo sapiens, UniProt P35453 263-343, T313A); MSX2 (Homo sapiens, UniProt P35548 130-214, F161Y); HOXC9 (Homo sapiens, UniProt P31274 178-260, R222W); HESX1 (Homo sapiens, UniProt Q9UBX0 95-180, F115L).
Assay in all cases: PBM; 200 nM protein, PBS
What all share (conditions): dsDNA, one strand shown

The target of assay [1] is NKX3-2 (Homo sapiens, UniProt P78367 192-278, P234S).
Assay [2] concerns the target NKX3-2 (Homo sapiens, UniProt P78367 192-278).
Another assay deals with T1, NKX2-6 (Homo sapiens, UniProt A6NCS4 118-204, F151L).
T1 sequence: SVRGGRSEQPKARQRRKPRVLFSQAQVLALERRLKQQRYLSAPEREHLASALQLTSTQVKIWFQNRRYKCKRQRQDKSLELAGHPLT

In a further assay the target is T2, PAX4 (Homo sapiens, UniProt O43316 9-242, R227W).
T2 sequence: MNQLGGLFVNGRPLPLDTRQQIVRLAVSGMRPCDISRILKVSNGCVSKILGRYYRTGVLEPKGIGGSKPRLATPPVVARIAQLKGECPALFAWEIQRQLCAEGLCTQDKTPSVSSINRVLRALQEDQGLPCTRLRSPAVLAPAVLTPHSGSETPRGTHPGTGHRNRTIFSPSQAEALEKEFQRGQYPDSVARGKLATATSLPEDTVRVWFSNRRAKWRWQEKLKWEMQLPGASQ

Chain of NKX3-2 (Homo sapiens, UniProt P78367 192-278, P234S) (P78367 192-278 P234S): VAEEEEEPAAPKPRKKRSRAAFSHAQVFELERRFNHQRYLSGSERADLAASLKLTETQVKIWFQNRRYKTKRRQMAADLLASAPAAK
Chain of NKX3-2 (Homo sapiens, UniProt P78367 192-278) (P78367 192-278): as the sequence (P78367 192-278 P234S) above, with S43P counted along it
Chain of HOXC9 (P31274 178-260 R222W): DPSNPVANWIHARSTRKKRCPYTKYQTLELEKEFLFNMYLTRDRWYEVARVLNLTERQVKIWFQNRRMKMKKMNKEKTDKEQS
Chain of HESX1 (Q9UBX0 95-180 F115L): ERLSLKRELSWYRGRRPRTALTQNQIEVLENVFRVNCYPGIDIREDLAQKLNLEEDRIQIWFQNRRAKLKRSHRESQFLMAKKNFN
Chain of HOXD13 (P35453 263-343 T313A): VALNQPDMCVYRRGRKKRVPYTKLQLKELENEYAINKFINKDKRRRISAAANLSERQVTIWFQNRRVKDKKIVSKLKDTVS
Chain of MSX2 (P35548 130-214 F161Y): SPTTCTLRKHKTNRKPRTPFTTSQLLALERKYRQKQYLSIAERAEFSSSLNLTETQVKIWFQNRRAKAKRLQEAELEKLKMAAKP

In the case of GAGCTAGC, the binding signal with NKX3-2 [1] is 10.7 upbm affinity estimate (log intensity, higher = more binding, comparable within an allelic series); with NKX3-2 [2], 10.7 upbm affinity estimate (log intensity, higher = more binding, comparable within an allelic series).

Consider CGAAGTGC, for which the binding signal in the assay with NKX3-2 [1] was 12.5 upbm affinity estimate (log intensity, higher = more binding, comparable within an allelic series).

Regarding CTGTAAAA, the binding signal in the assay with HOXD13 was 11.6 upbm affinity estimate (log intensity, higher = more binding, comparable within an allelic series).

For AAGTGTTC, the binding signal with NKX2-6 is 10.8 upbm affinity estimate (log intensity, higher = more binding, comparable within an allelic series).

Take CATATTAG: the binding signal with PAX4 is 10.9 upbm affinity estimate (log intensity, higher = more binding, comparable within an allelic series).

As for AATTACAA, the binding signal with MSX2 is 12.9 upbm affinity estimate (log intensity, higher = more binding, comparable within an allelic series).

Consider GCCGGCGC, for which the binding signal with NKX3-2 [1] was 10.3 upbm affinity estimate (log intensity, higher = more binding, comparable within an allelic series); with NKX3-2 [2], 10.3 upbm affinity estimate (log intensity, higher = more binding, comparable within an allelic series).

On to AGCACTTC, for which the binding signal with NKX3-2 [1] is 12.4 upbm affinity estimate (log intensity, higher = more binding, comparable within an allelic series); with NKX3-2 [2], 12.4 upbm affinity estimate (log intensity, higher = more binding, comparable within an allelic series).

On to AAGTGCTA, for which the binding signal in the assay with NKX2-6 is 10.6 upbm affinity estimate (log intensity, higher = more binding, comparable within an allelic series).

Take AATAAATT: the binding signal with HOXC9 was 11.1 upbm affinity estimate (log intensity, higher = more binding, comparable within an allelic series).

On to ACCGAACC, for which the binding signal in the assay with NKX3-2 [1] is 10.6 upbm affinity estimate (log intensity, higher = more binding, comparable within an allelic series); with NKX3-2 [2], 10.7 upbm affinity estimate (log intensity, higher = more binding, comparable within an allelic series).

Regarding ATTAAAAA, the binding signal with HOXC9 is 11 upbm affinity estimate (log intensity, higher = more binding, comparable within an allelic series).

For the sequence ACTTAAGG, the binding signal in the assay with NKX2-6 is 10.6 upbm affinity estimate (log intensity, higher = more binding, comparable within an allelic series).

Regarding CCAGACCA, the binding signal was 10.6 upbm affinity estimate (log intensity, higher = more binding, comparable within an allelic series) with NKX3-2 [1] and 10.5 upbm affinity estimate (log intensity, higher = more binding, comparable within an allelic series) with NKX3-2 [2].

Regarding AAAGTGGA, the binding signal in the assay with NKX3-2 [1] was 12.6 upbm affinity estimate (log intensity, higher = more binding, comparable within an allelic series); in the assay with NKX3-2 [2], 12.6 upbm affinity estimate (log intensity, higher = more binding, comparable within an allelic series).

In the case of CTTATTAA, the binding signal with HESX1 is 7.74 upbm affinity estimate (log intensity, higher = more binding, comparable within an allelic series).

On to CACGGACC, for which the binding signal is 10.6 upbm affinity estimate (log intensity, higher = more binding, comparable within an allelic series) in the assay with NKX3-2 [1] and 10.6 upbm affinity estimate (log intensity, higher = more binding, comparable within an allelic series) in the assay with NKX3-2 [2].

For ATAAAAAA, in the assay with HOXC9, the binding signal was 11.1 upbm affinity estimate (log intensity, higher = more binding, comparable within an allelic series).

On to CCGCGGCA, for which the binding signal is 10.5 upbm affinity estimate (log intensity, higher = more binding, comparable within an allelic series) with NKX3-2 [1] and 10.5 upbm affinity estimate (log intensity, higher = more binding, comparable within an allelic series) with NKX3-2 [2].

With CCCCGCAA, the binding signal in the assay with NKX3-2 [1] was 10.7 upbm affinity estimate (log intensity, higher = more binding, comparable within an allelic series); in the assay with NKX3-2 [2] it was 10.7 upbm affinity estimate (log intensity, higher = more binding, comparable within an allelic series).

Consider AGCATTCC, for which the binding signal was 10.4 upbm affinity estimate (log intensity, higher = more binding, comparable within an allelic series) with NKX3-2 [1] and 10.4 upbm affinity estimate (log intensity, higher = more binding, comparable within an allelic series) with NKX3-2 [2].

For ATTATTAG, the binding signal with PAX4 was 10.9 upbm affinity estimate (log intensity, higher = more binding, comparable within an allelic series).

For the sequence ACAAGTGT, the binding signal with NKX2-6 was 10.6 upbm affinity estimate (log intensity, higher = more binding, comparable within an allelic series).

As to GTTTACAA, the binding signal with HOXD13 was 11.6 upbm affinity estimate (log intensity, higher = more binding, comparable within an allelic series).

For CTGGCAAG, the binding signal with NKX3-2 [1] is 10.5 upbm affinity estimate (log intensity, higher = more binding, comparable within an allelic series); in the assay with NKX3-2 [2], 10.5 upbm affinity estimate (log intensity, higher = more binding, comparable within an allelic series).

Regarding AAATTATT, the binding signal with HESX1 is 7.73 upbm affinity estimate (log intensity, higher = more binding, comparable within an allelic series).

For AACACTTG, the binding signal with NKX2-6 is 10.8 upbm affinity estimate (log intensity, higher = more binding, comparable within an allelic series).

As to ACACTTAC, the binding signal with NKX2-6 is 10.6 upbm affinity estimate (log intensity, higher = more binding, comparable within an allelic series); with NKX3-2 [1], 12.5 upbm affinity estimate (log intensity, higher = more binding, comparable within an allelic series).

In the case of AAGTGTCT, the binding signal with NKX2-6 is 10.6 upbm affinity estimate (log intensity, higher = more binding, comparable within an allelic series).

As to AAGTAGGT, the binding signal was 11.7 upbm affinity estimate (log intensity, higher = more binding, comparable within an allelic series) with NKX3-2 [1] and 11.8 upbm affinity estimate (log intensity, higher = more binding, comparable within an allelic series) with NKX3-2 [2].

Regarding ACGGCAGC, the binding signal with NKX3-2 [1] was 10.6 upbm affinity estimate (log intensity, higher = more binding, comparable within an allelic series); in the assay with NKX3-2 [2] it was 10.5 upbm affinity estimate (log intensity, higher = more binding, comparable within an allelic series).

On to AAGGAGTG, for which the binding signal with NKX3-2 [1] was 11.9 upbm affinity estimate (log intensity, higher = more binding, comparable within an allelic series); with NKX3-2 [2], 12 upbm affinity estimate (log intensity, higher = more binding, comparable within an allelic series).

For CAAAGTGG, the binding signal with NKX3-2 [1] was 12.8 upbm affinity estimate (log intensity, higher = more binding, comparable within an allelic series); with NKX3-2 [2], 12.9 upbm affinity estimate (log intensity, higher = more binding, comparable within an allelic series).

On to CGGGCAGC, for which the binding signal with NKX3-2 [1] was 10.6 upbm affinity estimate (log intensity, higher = more binding, comparable within an allelic series); with NKX3-2 [2], 10.5 upbm affinity estimate (log intensity, higher = more binding, comparable within an allelic series).

On to ACGGGACG, for which the binding signal with NKX3-2 [1] is 10.4 upbm affinity estimate (log intensity, higher = more binding, comparable within an allelic series); with NKX3-2 [2], 10.4 upbm affinity estimate (log intensity, higher = more binding, comparable within an allelic series).

Regarding GCACCCAA, the binding signal is 10.6 upbm affinity estimate (log intensity, higher = more binding, comparable within an allelic series) in the assay with NKX3-2 [1] and 10.6 upbm affinity estimate (log intensity, higher = more binding, comparable within an allelic series) with NKX3-2 [2].

In the case of GCCACTCA, the binding signal in the assay with NKX3-2 [1] was 12.6 upbm affinity estimate (log intensity, higher = more binding, comparable within an allelic series); in the assay with NKX3-2 [2], 12.7 upbm affinity estimate (log intensity, higher = more binding, comparable within an allelic series).

As for CCAGGTTA, the binding signal with NKX3-2 [1] was 10.6 upbm affinity estimate (log intensity, higher = more binding, comparable within an allelic series); in the assay with NKX3-2 [2], 10.8 upbm affinity estimate (log intensity, higher = more binding, comparable within an allelic series).

In the case of CGCGGTAC, the binding signal was 10.8 upbm affinity estimate (log intensity, higher = more binding, comparable within an allelic series) in the assay with NKX3-2 [1] and 10.8 upbm affinity estimate (log intensity, higher = more binding, comparable within an allelic series) in the assay with NKX3-2 [2].

For AACCAGCC, the binding signal is 10.4 upbm affinity estimate (log intensity, higher = more binding, comparable within an allelic series) with NKX3-2 [1] and 10.4 upbm affinity estimate (log intensity, higher = more binding, comparable within an allelic series) in the assay with NKX3-2 [2].

In the case of CCTAAGTA, the binding signal in the assay with NKX3-2 [1] is 12.1 upbm affinity estimate (log intensity, higher = more binding, comparable within an allelic series); in the assay with NKX3-2 [2] it was 12.1 upbm affinity estimate (log intensity, higher = more binding, comparable within an allelic series).

(Values after article PMC11006913.)
